# Assay results taken from the supplement of paper PMC8728848.
# Only a selection was taken, and the strongest signals are over-represented in it overall.
# B1: SRA-1 (Homo sapiens), P21757 (protein)
# chain: MEQWDHFHNQQEDTDSCSESVKFDARSMTALLPPNPKNSPSLQEKLKSFKAALIALYLLVFAVLIPLIGIVAAQLLKWETKNCSVSSTNANDITQSLTGKGNDSEEEMRFQEVFMEHMSNMEKRIQHILDMEANLMDTEHFQNFSMTTDQRFNDILLQLSTLFSSVQGHGNAIDEISKSLISLNTTLLDLQLNIENLNGKIQENTFKQQEEISKLEERVYNVSAEIMAMKEEQVHLEQEIKGEVKVLNNITNDLRLKDWEHSQTLRNITLIQGPPGPPGEKGDRGPTGESGPRGFPGPIGPPGLKGDRGAIGFPGSRGLPGYAGRPGNSGPKGQKGEKGSGNTLTPFTKVRLVGGSGPHEGRVEILHSGQWGTICDDRWEVRVGQVVCRSLGYPGVQAVHKAAHFGQGTGPIWLNEVFCFGRESSIEECKIRQWGTRACSHSEDAGVTCTL
# How the values were obtained:
# Assay in all cases: glycan array binding signal (z-score within array); higher = stronger binding
# Settings in all cases: glycan notation: IUPAC condensed, linker removed
# [1] = molecular target: Fuc(a1-2)Gal(b1-3)GlcNAc(b1-3)[Gal(b1-4)GlcNAc(b1-6)]Gal(b1-4)Glc
# How it was run: (§1)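 Glycan array data were curated from 3228 arrays in the Consortium for Functional Glycomics database and kept only where the protein sequence was available. Glycan names were converted to IUPAC-condensed notation, and columns mapping to the same glycan were averaged. The binding signal is a within-array Z-score, averaged across arrays of the same protein sequence at different concentrations or buffers and across linkers. Negative Z-scores can be read as non-binding.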
# [2] = molecular target: Fuc(a1-2)Gal(b1-4)GlcNAc(b1-2)Man(a1-3)[Fuc(a1-2)Gal(b1-4)GlcNAc(b1-2)Man(a1-6)]Man(b1-4)GlcNAc(b1-4)[Fuc(a1-6)]GlcNAc
# How it was run: as §1
# [3] = molecular target: Fuc(a1-2)Gal(b1-4)GlcNAc(b1-3)Gal(b1-4)GlcNAc(b1-2)Man(a1-3)[Fuc(a1-2)Gal(b1-4)GlcNAc(b1-3)Gal(b1-4)GlcNAc(b1-2)Man(a1-6)]Man(b1-4)GlcNAc(b1-4)GlcNAc
# How it was run: as §1
# [4] = molecular target: Fuc(a1-2)Gal(b1-4)GlcNAc(b1-3)[Fuc(a1-2)Gal(b1-4)GlcNAc(b1-6)]GalNAc
# How it was run: as §1
# [5] = molecular target: Fuc(a1-2)Gal(b1-4)[Fuc(a1-3)]GlcNAc(b1-3)[Neu5Ac(a2-6)Gal(b1-4)GlcNAc(b1-6)]Gal(b1-4)Glc
# How it was run: as §1
# [6] = molecular target: Fuc(a1-2)[Gal(a1-3)]Gal(b1-3)GlcNAc(b1-3)GalNAc
# How it was run: as §1
# [7] = molecular target: Fuc(a1-2)[GalNAc(a1-3)]Gal(b1-3)GalNAc(b1-3)Gal(a1-4)Gal(b1-4)Glc
# How it was run: as §1
# [8] = molecular target: Fuc(a1-2)[GalNAc(a1-3)]Gal(b1-3)GlcNAc(b1-2)Man(a1-3)[Fuc(a1-2)[GalNAc(a1-3)]Gal(b1-3)GlcNAc(b1-2)Man(a1-6)]Man(b1-4)GlcNAc(b1-4)GlcNAc
# How it was run: as §1
# [9] = molecular target: Fuc(a1-2)[GalNAc(a1-3)]Gal(b1-4)[Fuc(a1-3)]GlcNAc
# How it was run: as §1
# [10] = molecular target: Fuc(a1-2)[GalNAc(a1-3)]Gal(b1-4)[Fuc(a1-3)]GlcNAc(b1-3)GalNAc
# How it was run: as §1
# [11] = molecular target: Fuc(a1-3)[Gal(b1-4)]Glc6S
# How it was run: as §1
# [12] = molecular target: Fuc(a1-3)[Gal(b1-4)]GlcNAc(b1-6)GalNAc
# How it was run: as §1
# [13] = molecular target: Fuc(a1-3)[Gal(b1-4)]GlcNAc(b1-6)[Gal(b1-3)GlcNAc(b1-3)]Gal(b1-4)Glc
# How it was run: as §1
# [14] = molecular target: Fuc(a1-3)[Gal3S(b1-4)]GlcNAc6S
# How it was run: as §1
# [15] = molecular target: Fuc(a1-3)[GalNAc(b1-4)]GlcNAc
# How it was run: as §1
# Gal(a1-3)Gal(b1-4)GlcNAc = molecular target: Gal(a1-3)Gal(b1-4)GlcNAc
# How it was run: as §1
# Gal(a1-4)Gal(b1-4)Glc = molecular target: Gal(a1-4)Gal(b1-4)Glc
# How it was run: as §1
# [16] = molecular target: Gal(b1-3)GalNAc(a1-3)[Fuc(a1-2)]Gal(b1-4)GlcNAc
# How it was run: as §1
# [17] = molecular target: Gal(b1-4)GlcNAc(b1-2)[Gal(b1-4)GlcNAc(b1-6)]Man(a1-6)[GlcNAc(b1-4)][Gal(b1-4)GlcNAc(b1-2)[Gal(b1-4)GlcNAc(b1-4)]Man(a1-3)]Man(b1-4)GlcNAc(b1-4)[Fuc(a1-6)]GlcNAc
# How it was run: as §1
# [18] = molecular target: Gal(b1-4)GlcNAc(b1-3)Gal(b1-4)GlcNAc(b1-2)Man(a1-3)[Gal(b1-4)GlcNAc(b1-3)Gal(b1-4)GlcNAc(b1-2)Man(a1-6)]Man(b1-4)GlcNAc(b1-4)GlcNAc
# How it was run: as §1
# [19] = molecular target: Gal(b1-4)GlcNAc(b1-3)Gal(b1-4)GlcNAc(b1-3)Gal(b1-4)GlcNAc
# How it was run: as §1
# [20] = molecular target: Gal(b1-4)GlcNAc(b1-3)Gal(b1-4)GlcNAc(b1-6)[Gal(b1-3)]GalNAc
# How it was run: as §1
# [21] = molecular target: Gal(b1-4)GlcNAc(b1-6)GalNAc
# How it was run: as §1
# Gal3S6S(b1-4)GlcNAc = molecular target: Gal3S6S(b1-4)GlcNAc
# How it was run: as §1
# [22] = molecular target: GalNAc(b1-3)Gal(a1-4)Gal(b1-4)GlcNAc
# How it was run: as §1
# GalNAc(b1-4)GlcNAc = molecular target: GalNAc(b1-4)GlcNAc
# How it was run: as §1
# [23] = molecular target: Glc(a1-6)Glc(a1-6)Glc(a1-6)Glc
# How it was run: as §1
# [24] = molecular target: GlcNAc(a1-4)Gal(b1-4)GlcNAc
# How it was run: as §1
# [25] = molecular target: GlcNAc(b1-2)[GlcNAc(b1-4)]Man(a1-3)[GlcNAc(b1-4)][GlcNAc(b1-2)[GlcNAc(b1-6)]Man(a1-6)]Man(b1-4)GlcNAc(b1-4)[Fuc(a1-6)]GlcNAc
# How it was run: as §1
# [26] = molecular target: GlcNAc(b1-2)[GlcNAc(b1-6)]Man(a1-6)[GlcNAc(b1-2)Man(a1-3)]Man(b1-4)GlcNAc(b1-4)[Fuc(a1-6)]GlcNAc
# How it was run: as §1
# [27] = molecular target: GlcNAc(b1-3)Gal(b1-4)GlcNAc(b1-2)Man(a1-3)[GlcNAc(b1-3)Gal(b1-4)GlcNAc(b1-2)Man(a1-6)]Man(b1-4)GlcNAc(b1-4)GlcNAc
# How it was run: as §1
# [28] = molecular target: GlcNAc(b1-3)Gal(b1-4)GlcNAc(b1-3)Gal(b1-4)GlcNAc(b1-3)GalNAc
# How it was run: as §1
# [29] = molecular target: GlcNAc(b1-6)Gal(b1-4)GlcNAc
# How it was run: as §1
# [30] = molecular target: Man(a1-2)Man(a1-2)Man(a1-3)Man
# How it was run: as §1
# [31] = molecular target: Man(a1-3)[Man(a1-6)]Man(b1-4)GlcNAc(b1-4)[Fuc(a1-6)]GlcNAc
# How it was run: as §1
# [32] = molecular target: Neu5Ac(a2-3)Gal(b1-4)GlcNAc(b1-2)[Neu5Ac(a2-3)Gal(b1-4)GlcNAc(b1-6)]Man(a1-6)[Neu5Ac(a2-3)Gal(b1-4)GlcNAc(b1-2)Man(a1-3)][GlcNAc(b1-4)]Man(b1-4)GlcNAc(b1-4)GlcNAc
# How it was run: as §1
# [33] = molecular target: Neu5Ac(a2-3)Gal(b1-4)GlcNAc(b1-3)Gal(b1-4)GlcNAc
# How it was run: as §1
# [34] = molecular target: Neu5Ac(a2-3)Gal(b1-4)GlcNAc(b1-3)Gal(b1-4)GlcNAc(b1-3)[Neu5Ac(a2-3)Gal(b1-4)GlcNAc(b1-3)Gal(b1-4)GlcNAc(b1-6)]GalNAc
# How it was run: as §1
# [35] = molecular target: Neu5Ac(a2-3)Gal(b1-4)[Fuc(a1-3)]GlcNAc(b1-3)GalNAc
# How it was run: as §1
# [36] = molecular target: Neu5Ac(a2-3)Gal(b1-4)[Fuc(a1-3)]GlcNAc(b1-6)[Gal(b1-3)]GalNAc
# How it was run: as §1
# Neu5Ac(a2-3)GalNAc = molecular target: Neu5Ac(a2-3)GalNAc
# How it was run: as §1
# [37] = molecular target: Neu5Ac(a2-6)Gal(b1-4)GlcNAc(b1-2)Man(a1-3)[GlcNAc(b1-4)][Neu5Ac(a2-6)Gal(b1-4)GlcNAc(b1-2)Man(a1-6)]Man(b1-4)GlcNAc(b1-4)GlcNAc
# How it was run: as §1
# [38] = molecular target: Neu5Ac(a2-6)Gal(b1-4)GlcNAc(b1-2)Man(a1-6)Man(b1-4)GlcNAc(b1-4)GlcNAc
# How it was run: as §1
# [39] = molecular target: Neu5Ac(a2-6)Gal(b1-4)GlcNAc(b1-3)GalNAc
# How it was run: as §1
# [40] = molecular target: Neu5Gc(a2-3)Gal(b1-4)GlcNAc(b1-3)Gal(b1-4)GlcNAc(b1-2)Man(a1-3)[Neu5Gc(a2-3)Gal(b1-4)GlcNAc(b1-3)Gal(b1-4)GlcNAc(b1-2)Man(a1-6)]Man(b1-4)GlcNAc(b1-4)GlcNAc
# How it was run: as §1
binder,measurement,setting,value
B1,glycan array binding signal (z-score),[1],-0.462
same,glycan array binding signal (z-score),[2],-0.606
same,glycan array binding signal (z-score),[3],0.064
same,glycan array binding signal (z-score),[4],1.17
same,glycan array binding signal (z-score),[5],0.274
same,glycan array binding signal (z-score),[6],-0.365
same,glycan array binding signal (z-score),[7],-0.415
same,glycan array binding signal (z-score),[8],0.613
same,glycan array binding signal (z-score),[9],1.28
same,glycan array binding signal (z-score),[10],21.8
same,glycan array binding signal (z-score),[11],1.43
same,glycan array binding signal (z-score),[12],-0.092
same,glycan array binding signal (z-score),[13],-0.456
same,glycan array binding signal (z-score),[14],0.048
same,glycan array binding signal (z-score),[15],1
same,glycan array binding signal (z-score),Gal(a1-3)Gal(b1-4)GlcNAc,-0.529
same,glycan array binding signal (z-score),Gal(a1-4)Gal(b1-4)Glc,4.58
same,glycan array binding signal (z-score),[16],0.047
same,glycan array binding signal (z-score),[17],-0.205
same,glycan array binding signal (z-score),[18],0.208
same,glycan array binding signal (z-score),[19],-0.32
same,glycan array binding signal (z-score),[20],-0.129
same,glycan array binding signal (z-score),[21],0.967
same,glycan array binding signal (z-score),Gal3S6S(b1-4)GlcNAc,0.399
same,glycan array binding signal (z-score),[22],1.15
same,glycan array binding signal (z-score),GalNAc(b1-4)GlcNAc,1.24
same,glycan array binding signal (z-score),[23],0.295
same,glycan array binding signal (z-score),[24],-0.118
same,glycan array binding signal (z-score),[25],-0.311
same,glycan array binding signal (z-score),[26],0.625
same,glycan array binding signal (z-score),[27],-0.204
same,glycan array binding signal (z-score),[28],0.215
same,glycan array binding signal (z-score),[29],0.773
same,glycan array binding signal (z-score),[30],-0.235
same,glycan array binding signal (z-score),[31],-0.293
same,glycan array binding signal (z-score),[32],-0.583
same,glycan array binding signal (z-score),[33],0.027
same,glycan array binding signal (z-score),[34],0.253
same,glycan array binding signal (z-score),[35],1.05
same,glycan array binding signal (z-score),[36],1.18
same,glycan array binding signal (z-score),Neu5Ac(a2-3)GalNAc,-0.364
same,glycan array binding signal (z-score),[37],-0.341
same,glycan array binding signal (z-score),[38],0.243
same,glycan array binding signal (z-score),[39],-0.285
same,glycan array binding signal (z-score),[40],0.684
